Only some compounds are listed: those with a hit (about 3.7% of all), similar ones and a draw of the others.
D3 ag = activates the human D3 dopamine receptor; P35462; max activation, %; actives 0.58% (n = 410,000); D3R DiscoveRx beta-arrestin cells, luminescence, 90 min; in the data active means max activation above about 30%; further: 0% is about no effect
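Agonist mode: compounds and dopamine controls were applied to plated cells for 90 min at 37 degrees C after an overnight attachment at 1500 cells/well. Luminescent read-out followed 30 - 60 minutes at room temperature with DiscoveRx detection reagent.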
RGS4 inh = inhibitors of human regulator of G protein signaling 4. P49798. Transcreener GDP fluorescence polarization, RGS4-accelerated GTP hydrolysis. Potency, µM (top dose mostly 114 µM), inactives show top-dose activity change, negative = inhibition, most hits filed as inhibitors. actives 0.039% (n = 390,000). AID 504845; further: potency means the concentration at half of the fitted maximal effect; on the % scale 0 is the no-effect control and ±100 the full control effect; nearly all actives have a fitted effect of over 75% in size
Target sequence (P49798 whole entry, looked up): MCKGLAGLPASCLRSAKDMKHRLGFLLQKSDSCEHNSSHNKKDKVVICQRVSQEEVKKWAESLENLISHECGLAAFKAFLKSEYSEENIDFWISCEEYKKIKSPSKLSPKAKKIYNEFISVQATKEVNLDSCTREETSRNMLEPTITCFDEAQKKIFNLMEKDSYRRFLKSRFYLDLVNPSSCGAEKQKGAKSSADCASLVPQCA
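MLSMR compounds (23 nl, pin-transferred) preincubated 10 min at room temperature with a 500nM (2x) first reagent, then RGS4 at 900nM (2x) plus Transcreener GDP mix added; fluorescence polarization (620/688 nm) read before and after 90 min at 30 °C.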
B2AR arrestin = beta2AR (human) beta-arrestin recruitment activity. P07550. beta-arrestin recruitment to beta2AR, cell-based reporter. Potency, µM (titrated, usually from 46.1 µM), for the others: at the highest dose activation, hits mostly activators. actives 0.02% (n = 330,000). AID 492947;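 further: potency means the concentration at half of the fitted maximal effect; 0% = DMSO controls and full agonism = EC100 isoproterenol or metaproterenol; nearly all actives have a fitted effect of over 65% in size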
Target sequence (P07550 whole entry, looked up): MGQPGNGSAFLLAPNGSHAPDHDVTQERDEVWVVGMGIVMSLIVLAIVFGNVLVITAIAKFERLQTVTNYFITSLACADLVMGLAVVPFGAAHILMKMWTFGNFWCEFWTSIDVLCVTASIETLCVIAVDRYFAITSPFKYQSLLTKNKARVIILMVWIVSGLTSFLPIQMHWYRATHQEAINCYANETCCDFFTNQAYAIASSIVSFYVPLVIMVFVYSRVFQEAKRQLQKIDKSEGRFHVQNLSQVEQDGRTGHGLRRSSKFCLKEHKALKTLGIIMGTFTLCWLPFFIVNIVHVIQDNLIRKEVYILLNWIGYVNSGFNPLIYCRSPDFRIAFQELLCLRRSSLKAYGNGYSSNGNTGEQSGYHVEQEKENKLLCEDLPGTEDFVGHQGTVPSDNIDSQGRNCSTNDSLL
BRCA1 expr act = activators of BRCA1 expression | MCF7-BRCA1-FFLuc reporter, luminescence, 48 h; response scale: scaled: vehicle 0%, 10 µM genistein 100% | Potency, µM (top dose mostly 46.1 µM), for the others: top-dose activation, most hits filed as activators | actives 1.1% (n = 380,000) | AID 624202; further: potency means the concentration at half of the fitted maximal effect; nearly all actives have a fitted effect of over 80% in size
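MCF7 cells carrying a BRCA1-firefly luciferase reporter (2000 cells/well, phenol-red free MEM) were attached for 2 h at 37 °C, then given compounds for 48 h. Luminescence was read 15 min after luciferase reagent; activity normalized to genistein (10 microM) and DMSO.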
D3 antag = blocks the human D3 dopamine receptor; D3R cells, DiscoveRx beta-arrestin luminescence, antagonist mode; hits give low values; P35462; max response, negative = inhibition, %; actives 2.5% (n = 360,000); in the data active means max response below about -50%; inconclusive means no clear call, values can overlap the other calls; further: on the % scale 0 is the no-effect control and ±100 the full control effect
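Cells plated overnight at 1500 cells/well, then exposed to library compounds with dopamine controls for 90 minutes at 37 degrees C. DiscoveRx reagent added for 30–60 minutes at room temperature; luminescence read, quantitative HTS format.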
PTHR1 ag = PTHR1 (human) receptor agonism; HEK293 GP2 PTHR1 cells, GloSensor cAMP luminescence, 1 h; Potency, µM (titrated, usually from 115 µM), for the others: at the top dose activation, actives largely listed as activators; actives 0.075% (n = 410,000); further: potency means the concentration at half of the fitted maximal effect; nearly all actives have a fitted effect of over 55% in size
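HEK-293-derived GP2 cells expressing PTHR1 and a GloSensor cAMP reporter, 3,000/well, plated overnight, given luciferin plus IBMX (each 0.5 mM as added) for 1 h at 37 °C, then compound for 1 h at 37 °C. Luminescence was read after 15 min at room temperature.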
* marks the source's active call; other numbers are inactive results; i = inactive; ? = inconclusive; . = no result given; [ ] = dose if it differs, or a comment. Unless noted, the call rests on the fitted dose curve; in most records, active means well fitted curve in the direction sought with a large enough effect; inconclusive means small, poorly fitted or top-dose-only effect, or another doubt; inactive means no such curve, though single readings can be large; an effect the other way counts as inactive or inconclusive.

SMILES	D3 ag	RGS4 inh	B2AR arrestin	BRCA1 expr act	D3 antag	PTHR1 ag
O=C(N[C@@H](Cc1ccccc1)C(=O)NC1CCCCCC1)c1ccco1	-14	13%	-1%	11µM*	26	i
Cc1sc2ncnc(N3CCC(C(=O)Nc4cc(S(C)(=O)=O)ccc4Cl)CC3)c2c1C	6	7%	0%	-21%	11	-23%
COc1ccc(NC(=O)c2cc(-c3cc(F)ccc3OC)n[nH]2)c(C)c1	-8	.	.	-4%	-51*	-20%
FC(F)(F)c1cccc(-c2nnn3c2nc(NC2CCCCC2)c2ccccc23)c1	1	1%	.	-36%	.	-18%
Cc1c(Cl)sn(-c2ccc(Cl)cc2)c1=O	-2	-120%	-2%	-85%	-52*	-43%
COc1ccc(CNCc2cccc3ccccc23)cc1	-8	-30%	0%	5%	-60*	i
COc1ccc(-n2nc(C(=O)NCC(=O)N3CCCCC3)c3ccccc3c2=O)c(OC)c1	-12	34%	0%	13µM*	-18	i
S=C(Nc1ccc2c(c1)OCO2)N1CCN(Cc2ccco2)CC1	-6	1%	-1%	3.5µM*	-17	-79%
O=C(C1=NOC2(C1)C(=O)N(Cc1ccccc1)c1ccccc12)N1CCOCC1 (stereo not given)	5	.	.	3%	27	-62%
COCCNC(=O)C1(C)CCCN(Cc2ccc(OCc3ccccc3)cc2)C1 (stereo not given)	7	.	.	0%	0	i
O=C(c1ccco1)N1CCN(Cc2ccc(Cl)cc2)CC1	-5	6%	0%	11%	3	-5%
Cc1cccc(NC(=O)c2cc(-c3cc(C)ccc3O)n[nH]2)c1	-17	-20%	0%	1.6µM*	-14	-9%
O=C(CN1C(=O)C2CCCCC2C1=O)Nc1cccc([N+](=O)[O-])c1 (stereo not given)	-11	14%	0%	37%	-6	i
Cc1ccc(SCCC(=O)N2CCC(C(N)=O)CC2)cc1	-4	38%	0%	24%	-1	i
CC(C)c1ccc(NC(=O)C2(C)Cc3ccccc3C(=O)O2)cc1 (stereo not given)	-1	-7%	.	.	.	i
COc1cc2c(-c3cc(Br)ccc3O)nc3c(c(C)nn3-c3ccccc3)c2cc1OC	1	10%	.	.	.	i
CCOc1ccc(-n2c(N)c(C(=O)NCc3ccco3)c3nc4ccccc4nc32)cc1	-13	?	0%	-58%	-79*	-40%
COC(=O)c1ccc(OCC(O)CN2CCN(C(=O)c3ccco3)CC2)cc1 (stereo not given)	21	2%	0%	10%	7	-33%
Cc1nn(CCC(=O)NNC(=S)Nc2ccc(F)cc2)c(C)c1[N+](=O)[O-]	2	-50%	-1%	6%	-77*	-3%[57.5 µM]
Cc1ccc2c(c1)[C@@H]1[C@H](CO2)[C@H](c2ccccc2)[C@@]2(C)C(=O)N[C@H](C)C(=O)N12	31*	1%	0%	0%	8	-22%
CCOC(=O)N1CCN(S(=O)(=O)c2ccc3[nH]c(=O)oc3c2)CC1	34*	2%	0%	16%	-6	-19%
O=C(CCNC(=O)Cn1ccc2ccccc2c1=O)NCCN1CCc2ccccc2C1	-16	6%[11.4 µM]	0%	-3%	-52*	i
O=C(CCNS(=O)(=O)c1ccc(Br)s1)Nc1ccc(Cl)cc1	1	-13%	0%	-2%	-52*	-17%
O=C(CSc1ccccn1)Nc1ccc2c(c1)CCC2	-7	-19%	0%	10µM*	5	-9%
CCCCN(CC)CCNC(=O)c1cc2c(=O)[nH]c3ccccc3c2s1	-23	-26%	0%	13%	-54*	i
SMILES	D3 ag	RGS4 inh	B2AR arrestin	BRCA1 expr act	D3 antag	PTHR1 ag
Cc1cccc(NC(=O)CNC(=O)[C@H]2O[C@@H](n3ccc(N)nc3=O)[C@H](O)[C@@H]2O)c1C	6	.	.	17%	1	-28%
Cn1c(SCC(=O)NC(=O)c2cccc([N+](=O)[O-])c2)nnc1-c1ccc(F)cc1	-4	0%	0%	25%	-27	-14%
Cc1cc(N2CC(C(=O)Nc3nccs3)CC2=O)ccc1C(C)C (stereo not given)	4	-11%	0%	8%	13	-25%
Cc1cc(C)c2cc(C#N)c(NCCCN)nc2c1	-13	.	.	-5%	0	-15%
c1ccc(-c2cc3nc(NCc4cccs4)ccn3n2)cc1	7	.	.	1%	0	-49%
CC(C)(C)OC(=O)N1CCC(NC(=O)c2nc[nH]c2C(=O)N2CCN(c3ccccc3)CC2)CC1	51*	-15%	-1%	-10%	9	i
Cc1ccc(C(=O)Nc2cccc(C(=O)N/N=C/c3ccc(O)cc3)c2)cc1	-19	-17%	0%	-5%	-17	i
O=C(CCN1CCN(c2ccccc2)CC1)N/N=C/c1ccccc1O	-33	21%	0%	-105%	-67*	-17%
Brc1ccccc1/C=N/Nc1ccc2ccccc2n1	-3	-17%	0%	27%	?	-20%
Cc1cc(Nc2ccc(F)cc2)n2c(nc3ccccc32)c1C#N	10	-24%	.	10%	.	-25%
CCCOc1ccc(CC(=O)NNC(=S)Nc2ccccc2)cc1Br	6	-23%	-1%	23%	-56*	-8%[57.5 µM]
O=C(C#Cc1ccccc1)c1ccc([N+](=O)[O-])cc1	-18	?	-1%	-77%	-72*	-17%
COc1ccc(-c2nc(CCl)cs2)cc1OC	-2	-13%	0%	35%	0	i
CC(=O)NCCNC(=O)c1ccc(CSc2ccc(Cl)cc2)cc1	-6	-11%	0%	11µM*	-2	-7%
COc1ccc(C(=O)N2CCCC2)cc1	-8	33%	0%	0%	-13	?
O=C1O/C(=C/Br)CCC1c1cccc2ccccc12 (stereo not given)	.	9.5µM*	.	.	.	.
Clc1ccc2c(NCCNC3CCCCC3)ccnc2c1	-20	8%	.	-86%	-98*	-40%
CC(=O)c1ccc(OCC(=O)NC2CCCN(Cc3ccccc3F)C2)cc1 (stereo not given)	-2	15%	-3%	-20%	-17	-16%
C#CCN(C[C@@H]1[C@@H](OC(=O)NCCCCCC)[C@@H](OC(=O)NCCCCCC)Cn2c(=O)ccc(=O)n21)S(=O)(=O)c1ccc(C)cc1	2	.	.	-89%	-23	-50%
COc1ccc(NC(=O)CCCn2c(=O)c3cccn3c3cccnc32)cc1Cl	-10	-6%	.	.	.	-35%
Nc1ccc(-c2nc3ccc(-c4nc5ccc(N)cc5[nH]4)cc3[nH]2)cc1	.	27µM*	.	-29%	.	.
